Reference: PubChem BioAssay (Tox21)
Records with an inconclusive call do not appear. Entries that show only a call come without a potency. Activity calls are given as the source filed them. Unless noted, calls come from the whole dose curve; as a rule, active = well fitted curve in the direction sought with a large enough effect in the repeat runs; inconclusive = weak or mixed curves; inactive = no such curve, though single readings can be large; an effect the other way counts as inactive or inconclusive.

How the values were obtained:
[1] = target: Thyrotropin receptor (Homo sapiens) (UniProt P16473); assay: qHTS assay to identify small molecule antagonists of the thyroid stimulating hormone receptor (TSHR) signaling pathway (AID 1259385; calls by dose curve; note: nearly all actives have a fitted effect of over 20% in size)
Thyrotropin receptor (Homo sapiens), sequence (P16473 whole entry, looked up): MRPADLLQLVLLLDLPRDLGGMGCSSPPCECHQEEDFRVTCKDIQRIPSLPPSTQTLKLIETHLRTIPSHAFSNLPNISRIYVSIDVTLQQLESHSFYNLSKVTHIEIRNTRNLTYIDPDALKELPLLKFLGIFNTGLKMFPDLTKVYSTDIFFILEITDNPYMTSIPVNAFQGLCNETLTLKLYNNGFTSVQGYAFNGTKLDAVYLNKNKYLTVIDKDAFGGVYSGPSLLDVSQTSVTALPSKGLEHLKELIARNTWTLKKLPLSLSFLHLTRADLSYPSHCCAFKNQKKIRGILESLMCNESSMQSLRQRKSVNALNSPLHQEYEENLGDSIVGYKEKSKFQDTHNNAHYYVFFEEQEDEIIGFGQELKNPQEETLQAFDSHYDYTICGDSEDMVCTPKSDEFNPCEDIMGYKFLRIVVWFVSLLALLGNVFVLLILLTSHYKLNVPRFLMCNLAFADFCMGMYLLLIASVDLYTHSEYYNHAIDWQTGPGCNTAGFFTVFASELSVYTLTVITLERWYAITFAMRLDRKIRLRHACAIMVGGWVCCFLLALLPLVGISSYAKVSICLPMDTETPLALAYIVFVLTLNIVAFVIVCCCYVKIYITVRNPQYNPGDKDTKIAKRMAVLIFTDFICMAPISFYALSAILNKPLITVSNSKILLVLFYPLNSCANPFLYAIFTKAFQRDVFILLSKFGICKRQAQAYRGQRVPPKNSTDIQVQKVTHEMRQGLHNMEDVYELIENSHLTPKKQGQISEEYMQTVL
Summary of the method: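 Antagonist mode: compound-treated TSHR-expressing HEK293 cells were stimulated with 1.5 ng/mL TSH (final) in presence of Ro20-1724 for 30 min at RT. HTRF cAMP detection after 1 h; each compound tested at 15 concentrations, triplicate.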

[2] = qHTS assay to identify small molecule antagonists of the TGF-beta/Smad signaling pathway - cell viability counter screen (AID 1346824); note: nearly all actives have a fitted effect of over 50% in size
Summary of the method: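 Cytotoxicity counter-screen run in the same wells as the beta-lactamase Smad reporter read: CellTiter-Glo luminescence after 30 min at room temperature. HEK 293T SBE-bla cells had 5 hr compound exposure at 37 C with TGF-beta1 (0.25 ng/mL stock).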

[3] = qHTS assay to identify small molecule agonists of the TGF-beta/Smad signaling pathway - cell viability counter screen (AID 1346829); note: top concentration of the series differs between compounds; nearly all actives have a fitted effect of over 45% in size
Summary of the method: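 CellTiter-Glo luminescence readout; SBE-bla HEK 293T cells, overnight plating, compound 5 hr at 37 C/5% CO2, then bla substrate 2 hr RT, then CellTiter-Glo 30 min RT.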

[4] = qHTS assay to identify small molecule agonists of the estrogen receptor alpha (ER-alpha) signaling pathway in the presence of an antagonist - cell viability counter screen (AID 1259386);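 note: cells exposed to compounds for 22 h at 37 °C before the viability read; nearly all actives have a fitted effect of over 30% in size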; note: potency is the fitted concentration of half-maximal effect
Summary of the method: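 VM7Luc4E2 cells (endogenous full-length ER-alpha, 4×ERE-luciferase) were held 5 days in phenol red-free medium with 10% charcoal-stripped FBS, plated, then given 10.0nM ICI-182,780 and compounds at 15 concentrations for 22hr at 37C; viability read by CellTiter-Fluor fluorescence.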

[5] = qHTS assay to identify small molecule agonists of the progesterone receptor (PR) signaling pathway - cell viability counter screen (AID 1346799; calls by dose curve; note: nearly all actives have a fitted effect of over 45% in size; note: potency is the fitted concentration of half-maximal effect)
Summary of the method: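 In parallel with the beta-lactamase readout, cytotoxicity toward PR-UAS-bla HEK293T cells was measured by CellTiter-Glo luminescence following 16 hr compound incubation in 2% charcoal-stripped FBS medium.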

[6] = qHTS assay to identify small molecule agonists of the TGF-beta/Smad signaling pathway (AID 1346859; active = well fitted activation curve with a large enough effect in the signal ratio in the repeat runs, not every such curve was filed as active; the % refers to the signal ratio; note: series mostly up to about 77 µM)
Summary of the method: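 After overnight seeding, SBE-bla HEK 293T cells are dosed with compounds in DMSO and kept 5 hr at 37 C, 5% CO2. LiveBLAzer-type FRET substrate is then applied for 2 hr at room temperature.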

[7] = target: Thyrotropin-releasing hormone receptor (Homo sapiens) (UniProt P34981); assay: qHTS assay to identify small molecule antagonists of the thyrotropin-releasing hormone receptor (TRHR) signaling pathway (AID 1346877; active = well fitted inhibition curve with a large enough effect in the repeat runs, not every such curve was filed as active; note: potency is the fitted concentration of half-maximal effect)
Thyrotropin-releasing hormone receptor (Homo sapiens), sequence (P34981 whole entry, looked up): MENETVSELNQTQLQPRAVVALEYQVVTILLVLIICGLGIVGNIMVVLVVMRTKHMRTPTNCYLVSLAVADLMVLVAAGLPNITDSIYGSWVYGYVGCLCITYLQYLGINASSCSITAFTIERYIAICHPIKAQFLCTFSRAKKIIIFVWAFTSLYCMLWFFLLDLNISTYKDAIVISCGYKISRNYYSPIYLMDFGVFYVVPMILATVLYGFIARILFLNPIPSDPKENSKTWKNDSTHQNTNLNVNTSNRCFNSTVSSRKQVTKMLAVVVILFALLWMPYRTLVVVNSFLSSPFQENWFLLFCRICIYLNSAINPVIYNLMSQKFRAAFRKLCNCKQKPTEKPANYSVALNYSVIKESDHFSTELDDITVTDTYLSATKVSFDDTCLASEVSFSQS
Summary of the method: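 TRHR-expressing HEK293 cells were seeded, cultured 18 h at 37 °C, then loaded with calcium dye for 2 h. Compounds were pre-incubated 5 min at room temperature before 1 nM TRH (final) was added, and kinetic fluorescence was recorded for 3 min.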

[8] = target: Progesterone receptor (Homo sapiens) (UniProt P06401); assay: qHTS assay to identify small molecule agonists of the progesterone receptor (PR) signaling pathway (AID 1346784; calls by dose curve; note: nearly all actives have a fitted effect of over 30% in size)
Progesterone receptor (Homo sapiens), sequence (P06401 whole entry, looked up): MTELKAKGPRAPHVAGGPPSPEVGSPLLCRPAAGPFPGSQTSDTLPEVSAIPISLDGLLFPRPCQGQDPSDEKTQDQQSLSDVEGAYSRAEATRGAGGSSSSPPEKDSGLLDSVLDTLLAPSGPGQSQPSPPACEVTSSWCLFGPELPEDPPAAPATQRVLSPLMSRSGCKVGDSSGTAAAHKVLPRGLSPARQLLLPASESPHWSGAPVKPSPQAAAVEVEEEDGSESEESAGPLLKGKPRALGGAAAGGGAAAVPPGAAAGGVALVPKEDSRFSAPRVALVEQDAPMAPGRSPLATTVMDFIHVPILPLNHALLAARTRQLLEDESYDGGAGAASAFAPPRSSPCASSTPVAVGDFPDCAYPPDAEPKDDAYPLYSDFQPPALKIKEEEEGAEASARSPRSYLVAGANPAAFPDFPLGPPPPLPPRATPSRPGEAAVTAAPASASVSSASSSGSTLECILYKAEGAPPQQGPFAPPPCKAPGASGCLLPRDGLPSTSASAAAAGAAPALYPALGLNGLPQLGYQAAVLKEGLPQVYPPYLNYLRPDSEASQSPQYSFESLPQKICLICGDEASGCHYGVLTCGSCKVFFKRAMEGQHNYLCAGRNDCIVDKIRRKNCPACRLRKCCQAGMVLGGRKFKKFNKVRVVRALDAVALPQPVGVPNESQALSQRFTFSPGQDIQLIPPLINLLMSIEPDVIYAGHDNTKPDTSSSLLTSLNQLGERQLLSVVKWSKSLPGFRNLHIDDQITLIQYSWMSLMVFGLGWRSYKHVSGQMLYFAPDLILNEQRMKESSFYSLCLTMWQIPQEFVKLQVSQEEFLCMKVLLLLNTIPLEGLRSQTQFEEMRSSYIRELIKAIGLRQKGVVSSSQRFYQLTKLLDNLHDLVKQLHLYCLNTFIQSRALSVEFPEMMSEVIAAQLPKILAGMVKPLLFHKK
Summary of the method: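 Fluorescence from LiveBLAzer B/G FRET substrate cleavage (2 hr, RT) reported PR activation in PR-UAS-bla HEK 293T cells treated 16 hr at 37C/5% CO2 with compounds; medium contained 2% charcoal-stripped FBS.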

[9] = target: Progesterone receptor (Homo sapiens) (UniProt P06401); assay: qHTS assay to identify small molecule antagonists of the progesterone receptor (PR) signaling pathway (AID 1346795; active = well fitted inhibition curve with a large enough effect in the signal ratio in the repeat runs, not every such curve was filed as active; the % refers to the signal ratio; note: potency is the fitted concentration of half-maximal effect)
Summary of the method: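 Fluorescence intensity measured 2 hr after adding beta-lactamase FRET substrate to PR-UAS-bla HEK293T cells that had been co-treated 16 hr with compound and 1 nM R5020 (final concentration) in 2% charcoal-stripped FBS.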

[10] = qHTS assay to identify small molecule antagonists of the progesterone receptor (PR) signaling pathway - cell viability counter screen (AID 1346798); note: nearly all actives have a fitted effect of over 50% in size; note: potency is the fitted concentration of half-maximal effect
Summary of the method: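 CellTiter-Glo luminescence; PR-UAS-bla HEK293T, 3,000 cells/well; compound + R5020, 16 hr, 37C/5% CO2; 30 min RT before read.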

Structure (SMILES) | Potency [1] | Potency [2] | Potency [3] | Potency [4] | Potency [5] | outcome [6] | Potency [7] | Potency [8] | Potency [9] | Potency [10]
Clc1ccc(C2(Cn3cncn3)CC(Br)CO2)c(Cl)c1 (stereo not given) | inactive | inactive | inactive | – | – | – | – | – | – | –
S=C=NCc1ccccc1 | inactive | inactive | inactive | inactive | inactive | inactive | inactive | – | – | –
COC(=O)C(Br)CBr (stereo not given) | – | inactive | inactive | inactive | inactive | inactive | inactive | inactive | inactive | –
NC(=O)CI | – | inactive | inactive | inactive | inactive | inactive | inactive | inactive | inactive | inactive
CCOP(=O)(OCC)O/C(=C/Cl)c1ccc(Cl)cc1Cl | – | inactive | – | inactive | – | inactive | inactive | inactive | 10.9 µM (active) | inactive
O=NN1CCNCC1 | – | inactive | inactive | inactive | inactive | inactive | – | inactive | – | inactive
CCCCC(O)(Cn1cncn1)c1ccc(Cl)cc1Cl (stereo not given) | – | inactive | inactive | inactive | – | inactive | inactive | – | 17.2 µM (active) | –
II | – | inactive | inactive | inactive | 10.9 µM (active) | inactive | – | inactive | – | –
C=CC[C@]1(O)CC[C@H]2[C@@H]3CCC4=CC(=O)CCC4=C3C=C[C@@]21C | – | inactive | inactive | – | – | – | inactive | – | – | inactive
CN(N=O)c1ccc([N+](=O)[O-])cc1 | – | inactive | inactive | – | inactive | inactive | inactive | inactive | inactive | inactive
CCO[C@H]1O[C@@H]2OC3(C)CC[C@H]4[C@H](C)CC[C@@H]([C@H]1C)[C@@]24OO3 | – | inactive | inactive | inactive | inactive | inactive | inactive | inactive | – | inactive
C[C@]12CC[C@H]3[C@@H](CCC4=CC(=O)CC[C@@H]43)[C@@H]1CC[C@@H]2OC(=O)CCC1CCCCC1 | – | inactive | inactive | inactive | – | inactive | inactive | – | inactive | inactive
CCCN(CCC)c1c([N+](=O)[O-])cc(S(C)(=O)=O)cc1[N+](=O)[O-] | – | inactive | inactive | inactive | inactive | – | – | inactive | – | inactive
CCCCCCCCCC(=O)O[C@H]1CC[C@H]2[C@@H]3CCC4=CC(=O)CC[C@@H]4[C@H]3CC[C@]12C | – | inactive | inactive | inactive | inactive | inactive | inactive | – | – | inactive
CCC(COC(=O)c1cc(OC)c(OC)c(OC)c1)(c1ccccc1)N(C)C (stereo not given) | – | inactive | inactive | inactive | – | inactive | inactive | – | – | –
COP(=O)(OC)O/C(=C/Cl)c1cc(Cl)c(Cl)cc1Cl | – | inactive | inactive | inactive | inactive | inactive | inactive | – | 14.5 µM (active) | inactive
O=S1(=O)OC(c2cc(Br)c(O)c(Br)c2)(c2cc(Br)c(O)c(Br)c2)c2ccccc21 | – | inactive | inactive | 22.3 µM (active) | – | inactive | inactive | inactive | inactive | –
CCCC(Cn1cncn1)c1ccc(Cl)cc1Cl (stereo not given) | – | inactive | inactive | inactive | – | inactive | inactive | inactive | – | –
N#Cc1cc(I)c(O)c(I)c1 | – | inactive | inactive | 48.6 µM (active) | – | inactive | inactive | inactive | – | –
O=Cc1ccc(Cl)cc1Cl | – | inactive | inactive | inactive | inactive | – | inactive | inactive | – | –
CN1C[C@H](CNC(=O)OCc2ccccc2)C[C@@H]2c3cccc4c3c(cn4C)C[C@H]21 | – | inactive | inactive | inactive | – | inactive | inactive | inactive | inactive | –

Structure (SMILES) | Potency [1] | Potency [2] | Potency [3] | Potency [4] | Potency [5] | outcome [6] | Potency [7] | Potency [8] | Potency [9] | Potency [10]
CC(c1ccc(O)cc1)(c1ccc(O)cc1)c1ccc(O)cc1 | – | inactive | inactive | inactive | – | inactive | – | – | 19.3 µM (active) | –
CO/C=C(/C(=O)OC)c1ccccc1COc1cccc(C(F)(F)F)n1 | – | inactive | inactive | 8.63 µM (active) | – | – | inactive | inactive | – | inactive
CN1C(=O)C(O)N=C(c2ccccc2)c2cc(Cl)ccc21 (stereo not given) | – | inactive | inactive | inactive | – | inactive | – | – | inactive | inactive
O=C(O)C(F)(F)C(F)(F)C(F)(F)C(F)(F)C(F)(F)C(F)(F)C(F)(F)C(F)(F)C(F)(F)C(F)(F)F | – | inactive | inactive | inactive | – | inactive | inactive | – | inactive | inactive
COc1ccc(-c2ccccc2)cc1NNC(=O)OC(C)C | – | inactive | inactive | – | – | inactive | inactive | – | – | –
CC(=O)c1cc2c(cc1C)C(C)(C)C(C)CC2(C)C (stereo not given) | – | inactive | inactive | inactive | – | inactive | inactive | inactive | – | inactive
O=C1CN=C(c2ccccc2)c2cc(Cl)ccc2N1CC1CC1 | – | inactive | inactive | inactive | – | inactive | inactive | inactive | 11.4 µM (active) | –
O=C=Nc1ccc(Cl)cc1 | – | inactive | inactive | inactive | – | – | inactive | – | – | –
BrCC(Br)C1CCC(Br)C(Br)C1 (stereo not given) | – | – | inactive | inactive | inactive | inactive | inactive | inactive | – | inactive
CCC(C)(NC(=O)c1cc(Cl)c(C)c(Cl)c1)C(=O)CCl (stereo not given) | – | inactive | inactive | inactive | inactive | – | inactive | inactive | – | inactive
C=CC(=O)NCNC(=O)C=C | – | – | inactive | inactive | – | inactive | inactive | inactive | – | inactive
[CH3][Sn]([CH3])([Cl])[Cl] | – | inactive | inactive | – | inactive | inactive | inactive | inactive | inactive | inactive
O=C(Nc1ccccc1)Nc1ccnc(Cl)c1 | – | – | inactive | – | – | inactive | – | inactive | – | –
CC(O)(CS(=O)(=O)c1ccc(F)cc1)C(=O)Nc1ccc(C#N)c(C(F)(F)F)c1 (stereo not given) | – | inactive | inactive | inactive | inactive | – | inactive | inactive | – | inactive
CN(C)c1ccc(N(C)C)cc1 | – | inactive | inactive | – | – | – | – | inactive | inactive | inactive
OC(c1ccc(Cl)cc1)(c1ccc(Cl)cc1)c1cccnc1 | – | inactive | – | inactive | – | inactive | inactive | inactive | 17.2 µM (active) | –
C/C(=C\c1ccccc1)[N+](=O)[O-] | – | inactive | inactive | – | 68.6 µM (active) | – | inactive | – | – | –
Cc1ccc(-c2c(Cl)nc(C#N)n2S(=O)(=O)N(C)C)cc1 | – | inactive | inactive | inactive | – | inactive | – | – | – | 8.63 µM (active)
COC(N)=O | – | inactive | inactive | inactive | – | inactive | inactive | inactive | – | 43.3 µM (active)
O=C1NCN(c2ccccc2)C12CCN(CCCOc1ccc(F)cc1)CC2 | – | inactive | inactive | – | inactive | – | 6.58 µM (active) | inactive | – | inactive
